According to paper PMC7862700, “An all-to-all approach to the identification of sequence-specific readers for epigenetic DNA modifications on cytosine”:

Columns and labels:
Assay in all cases: DAPPL (digital affinity profiling via proximity ligation, sequencing); 10 mM Tris-HCl pH 7.5, 50 mM NaCl, 1 mM DTT, 4% glycerol, room temperature, 30 min; GST-TFs on glutathione beads, 16-mer random dsDNA library, 0.1% formaldehyde crosslink after washing; high values mean tight binding
FEV = target: T1, FEV (Homo sapiens, UniProt Q99581 1-238); conditions: protein: recombinant; tags: N-terminal GST; dsDNA, one strand shown
T1 sequence: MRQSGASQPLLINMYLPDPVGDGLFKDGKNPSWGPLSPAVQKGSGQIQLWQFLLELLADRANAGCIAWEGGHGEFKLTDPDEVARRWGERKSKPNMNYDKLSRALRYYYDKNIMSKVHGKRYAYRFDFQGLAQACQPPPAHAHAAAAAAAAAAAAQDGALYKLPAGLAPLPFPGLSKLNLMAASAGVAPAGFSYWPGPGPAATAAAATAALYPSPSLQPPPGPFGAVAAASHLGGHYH
In short: (§1)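 Human transcription factors fused to GST were expressed in yeast, captured on glutathione beads, given DNA barcodes and pooled with a GST-only negative control. Pools were incubated with 200 nmole of a 16-mer random double-stranded DNA library in Tris/NaCl/DTT/glycerol buffer at room temperature for 30 min. They were then washed, crosslinked with 0.1% formaldehyde, proximity-ligated (BsaI/T4 ligase, 1 h, 37 °C), PCR-amplified and sequenced on an Illumina NextSeq500. Binding signal is each 6-mer's read frequency for a factor divided by its frequency for the GST control.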

ETV5 = ETV5 (Homo sapiens, UniProt P41161 1-510); conditions: protein: recombinant; tags: N-terminal GST; dsDNA, one strand shown
Sequence of ETV5 (P41161 whole entry): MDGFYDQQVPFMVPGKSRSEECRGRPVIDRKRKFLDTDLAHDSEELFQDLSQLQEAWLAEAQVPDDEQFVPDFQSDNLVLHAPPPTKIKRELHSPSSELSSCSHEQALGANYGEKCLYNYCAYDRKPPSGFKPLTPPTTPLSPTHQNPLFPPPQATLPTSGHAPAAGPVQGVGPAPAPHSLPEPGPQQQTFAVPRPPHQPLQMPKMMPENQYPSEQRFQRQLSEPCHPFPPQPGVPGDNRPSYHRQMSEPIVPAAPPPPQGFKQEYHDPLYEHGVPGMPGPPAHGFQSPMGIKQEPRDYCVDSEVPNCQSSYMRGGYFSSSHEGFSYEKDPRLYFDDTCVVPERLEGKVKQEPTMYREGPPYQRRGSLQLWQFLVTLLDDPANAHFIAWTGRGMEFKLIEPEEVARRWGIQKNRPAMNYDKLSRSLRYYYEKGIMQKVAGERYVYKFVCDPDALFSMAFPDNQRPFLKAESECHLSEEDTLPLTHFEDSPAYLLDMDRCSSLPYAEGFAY
In short: as §1

HSF1 = HSF1 (Homo sapiens, UniProt Q00613 1-529); conditions: protein: recombinant; tags: N-terminal GST; chain copies: 3; dsDNA, one strand shown
Sequence of HSF1 (Q00613 whole entry): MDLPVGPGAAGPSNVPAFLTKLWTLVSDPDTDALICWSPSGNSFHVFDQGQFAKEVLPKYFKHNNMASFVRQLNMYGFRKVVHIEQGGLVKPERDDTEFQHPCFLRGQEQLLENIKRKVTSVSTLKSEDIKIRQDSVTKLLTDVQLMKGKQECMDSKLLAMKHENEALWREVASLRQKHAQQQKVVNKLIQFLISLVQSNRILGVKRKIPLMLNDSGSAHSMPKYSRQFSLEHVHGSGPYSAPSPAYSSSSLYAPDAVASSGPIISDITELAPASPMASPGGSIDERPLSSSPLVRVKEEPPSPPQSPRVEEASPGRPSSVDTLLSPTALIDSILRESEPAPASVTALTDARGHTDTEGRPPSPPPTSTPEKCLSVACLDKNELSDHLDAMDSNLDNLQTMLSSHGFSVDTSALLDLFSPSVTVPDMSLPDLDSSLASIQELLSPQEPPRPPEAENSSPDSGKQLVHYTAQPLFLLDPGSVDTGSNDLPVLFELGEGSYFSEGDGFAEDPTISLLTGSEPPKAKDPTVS
In short: as §1

SPIC = target: T2, SPIC (Homo sapiens, UniProt Q8N5J4 1-248); conditions: protein: recombinant; tags: N-terminal GST; dsDNA, one strand shown
T2 sequence: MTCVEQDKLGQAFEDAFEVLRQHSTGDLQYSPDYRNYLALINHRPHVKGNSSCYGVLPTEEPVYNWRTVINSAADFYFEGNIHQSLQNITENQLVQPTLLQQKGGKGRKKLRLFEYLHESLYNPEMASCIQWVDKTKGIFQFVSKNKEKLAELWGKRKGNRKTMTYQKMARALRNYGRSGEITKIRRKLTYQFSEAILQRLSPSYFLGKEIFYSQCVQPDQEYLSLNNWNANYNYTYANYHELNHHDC
In short: as §1

ELF4 = ELF4 (Homo sapiens, UniProt Q99607 1-663); conditions: protein: recombinant; tags: N-terminal GST; dsDNA, one strand shown
Sequence of ELF4 (Q99607 whole entry): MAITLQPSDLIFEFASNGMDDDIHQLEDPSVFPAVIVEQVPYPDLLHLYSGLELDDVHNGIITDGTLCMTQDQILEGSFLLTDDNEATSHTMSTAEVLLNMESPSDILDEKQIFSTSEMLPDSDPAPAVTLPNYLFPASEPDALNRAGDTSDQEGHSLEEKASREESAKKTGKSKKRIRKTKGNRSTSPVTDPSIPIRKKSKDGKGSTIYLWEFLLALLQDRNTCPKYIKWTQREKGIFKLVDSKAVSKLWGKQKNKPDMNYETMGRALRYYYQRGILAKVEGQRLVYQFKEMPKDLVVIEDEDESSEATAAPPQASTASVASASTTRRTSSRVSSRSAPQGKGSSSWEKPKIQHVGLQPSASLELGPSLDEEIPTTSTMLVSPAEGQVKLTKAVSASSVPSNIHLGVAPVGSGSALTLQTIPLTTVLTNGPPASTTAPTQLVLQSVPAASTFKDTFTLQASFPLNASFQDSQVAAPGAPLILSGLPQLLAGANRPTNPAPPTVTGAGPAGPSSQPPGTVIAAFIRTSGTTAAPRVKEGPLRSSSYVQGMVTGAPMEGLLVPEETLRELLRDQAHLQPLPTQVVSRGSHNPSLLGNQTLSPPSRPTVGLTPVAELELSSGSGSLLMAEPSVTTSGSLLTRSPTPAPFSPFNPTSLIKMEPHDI
In short: as §1

ELK4 = target: T3, ELK4 (Homo sapiens, UniProt P28324-2 1-405); conditions: protein: recombinant; tags: N-terminal GST; dsDNA, one strand shown
T3 sequence: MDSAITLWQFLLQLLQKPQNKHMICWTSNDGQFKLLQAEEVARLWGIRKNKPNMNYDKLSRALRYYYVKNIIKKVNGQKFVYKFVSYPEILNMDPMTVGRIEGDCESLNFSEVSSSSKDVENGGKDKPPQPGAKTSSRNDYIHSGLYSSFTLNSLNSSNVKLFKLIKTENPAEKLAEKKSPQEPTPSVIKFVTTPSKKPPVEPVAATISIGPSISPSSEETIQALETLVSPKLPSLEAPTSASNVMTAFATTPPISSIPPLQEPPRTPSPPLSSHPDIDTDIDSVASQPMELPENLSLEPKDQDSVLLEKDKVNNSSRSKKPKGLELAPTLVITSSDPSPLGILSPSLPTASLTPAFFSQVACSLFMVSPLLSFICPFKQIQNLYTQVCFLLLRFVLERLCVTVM
In short: as §1

ETV2 = target: T4, ETV2 (Homo sapiens, UniProt O00321 1-342); conditions: protein: recombinant; tags: N-terminal GST; dsDNA, one strand shown
T4 sequence: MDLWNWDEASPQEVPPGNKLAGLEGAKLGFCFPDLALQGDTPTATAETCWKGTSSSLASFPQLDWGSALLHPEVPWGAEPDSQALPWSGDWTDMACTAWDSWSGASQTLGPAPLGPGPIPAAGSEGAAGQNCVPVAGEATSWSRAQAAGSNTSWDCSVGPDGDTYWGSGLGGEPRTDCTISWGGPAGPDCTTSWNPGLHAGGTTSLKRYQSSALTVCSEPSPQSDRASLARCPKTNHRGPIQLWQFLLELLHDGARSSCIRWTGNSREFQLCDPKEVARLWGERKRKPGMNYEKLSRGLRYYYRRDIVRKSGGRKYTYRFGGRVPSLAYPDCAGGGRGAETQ
In short: as §1

CRX = CRX (Homo sapiens, UniProt O43186 1-299); conditions: protein: recombinant; tags: N-terminal GST; dsDNA, one strand shown
Sequence of CRX (O43186 whole entry): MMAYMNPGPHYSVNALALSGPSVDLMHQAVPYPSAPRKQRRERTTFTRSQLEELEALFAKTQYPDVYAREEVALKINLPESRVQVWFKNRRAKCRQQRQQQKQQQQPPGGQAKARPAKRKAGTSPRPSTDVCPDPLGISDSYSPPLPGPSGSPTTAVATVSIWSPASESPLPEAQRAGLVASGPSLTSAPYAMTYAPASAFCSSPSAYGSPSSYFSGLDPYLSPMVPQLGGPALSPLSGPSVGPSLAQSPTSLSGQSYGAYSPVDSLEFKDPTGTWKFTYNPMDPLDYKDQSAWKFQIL
In short: as §1

ETV1 = ETV1 (Homo sapiens, UniProt P50549 1-477); conditions: protein: recombinant; tags: N-terminal GST; dsDNA, one strand shown
Sequence of ETV1 (P50549 whole entry): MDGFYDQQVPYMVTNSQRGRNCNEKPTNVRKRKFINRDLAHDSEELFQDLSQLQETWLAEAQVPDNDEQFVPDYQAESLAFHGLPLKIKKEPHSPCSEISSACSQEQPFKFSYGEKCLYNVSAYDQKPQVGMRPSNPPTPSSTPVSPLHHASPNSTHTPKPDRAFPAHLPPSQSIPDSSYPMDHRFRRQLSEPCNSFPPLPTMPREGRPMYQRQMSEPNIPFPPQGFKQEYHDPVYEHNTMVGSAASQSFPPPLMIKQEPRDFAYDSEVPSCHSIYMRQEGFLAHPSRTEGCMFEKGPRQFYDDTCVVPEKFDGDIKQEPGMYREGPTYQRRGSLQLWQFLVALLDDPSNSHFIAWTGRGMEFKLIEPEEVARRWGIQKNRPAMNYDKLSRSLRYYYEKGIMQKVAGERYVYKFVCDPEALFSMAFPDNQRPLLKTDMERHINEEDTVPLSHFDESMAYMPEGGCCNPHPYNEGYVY
In short: as §1

ELF3 = target: T5, ELF3 (Homo sapiens, UniProt P78545 1-371); conditions: protein: recombinant; tags: N-terminal GST; dsDNA, one strand shown
T5 sequence: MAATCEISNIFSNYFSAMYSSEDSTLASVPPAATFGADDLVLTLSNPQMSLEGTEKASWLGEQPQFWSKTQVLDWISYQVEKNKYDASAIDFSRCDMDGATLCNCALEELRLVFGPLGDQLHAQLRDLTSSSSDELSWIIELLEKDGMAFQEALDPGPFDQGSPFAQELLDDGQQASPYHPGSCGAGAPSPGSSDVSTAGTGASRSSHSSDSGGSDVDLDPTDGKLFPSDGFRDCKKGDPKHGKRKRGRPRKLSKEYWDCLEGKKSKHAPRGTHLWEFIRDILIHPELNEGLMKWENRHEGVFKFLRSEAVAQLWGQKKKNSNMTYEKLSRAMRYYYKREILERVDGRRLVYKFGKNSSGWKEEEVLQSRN
In short: as §1

Sequence	binding signal (FEV)	binding signal (ETV5)	binding signal (HSF1)	binding signal (SPIC)	binding signal (ELF4)	binding signal (ELK4)	binding signal (ETV2)	binding signal (CRX)	binding signal (ETV1)	binding signal (ELF3)
CCACGA	1.11 fold enrichment (6-mer frequency, TF over GST control)	1.02 fold enrichment (6-mer frequency, TF over GST control)	1.12 fold enrichment (6-mer frequency, TF over GST control)	1.17 fold enrichment (6-mer frequency, TF over GST control)	1.1 fold enrichment (6-mer frequency, TF over GST control)	1.18 fold enrichment (6-mer frequency, TF over GST control)	1.09 fold enrichment (6-mer frequency, TF over GST control)	1 fold enrichment (6-mer frequency, TF over GST control)	1.02 fold enrichment (6-mer frequency, TF over GST control)	–
TGCCTG	1.16 fold enrichment (6-mer frequency, TF over GST control)	1.37 fold enrichment (6-mer frequency, TF over GST control)	1.05 fold enrichment (6-mer frequency, TF over GST control)	1.32 fold enrichment (6-mer frequency, TF over GST control)	1.22 fold enrichment (6-mer frequency, TF over GST control)	1.25 fold enrichment (6-mer frequency, TF over GST control)	1.2 fold enrichment (6-mer frequency, TF over GST control)	–	1.49 fold enrichment (6-mer frequency, TF over GST control)	1.05 fold enrichment (6-mer frequency, TF over GST control)
TTGAAC	–	1.05 fold enrichment (6-mer frequency, TF over GST control)	1.02 fold enrichment (6-mer frequency, TF over GST control)	1.06 fold enrichment (6-mer frequency, TF over GST control)	1.12 fold enrichment (6-mer frequency, TF over GST control)	1.32 fold enrichment (6-mer frequency, TF over GST control)	1.27 fold enrichment (6-mer frequency, TF over GST control)	1.03 fold enrichment (6-mer frequency, TF over GST control)	1.08 fold enrichment (6-mer frequency, TF over GST control)	–
GTTCCG	1.99 fold enrichment (6-mer frequency, TF over GST control)	1.94 fold enrichment (6-mer frequency, TF over GST control)	1.05 fold enrichment (6-mer frequency, TF over GST control)	2.08 fold enrichment (6-mer frequency, TF over GST control)	1.64 fold enrichment (6-mer frequency, TF over GST control)	1.79 fold enrichment (6-mer frequency, TF over GST control)	1.61 fold enrichment (6-mer frequency, TF over GST control)	–	2.07 fold enrichment (6-mer frequency, TF over GST control)	1.82 fold enrichment (6-mer frequency, TF over GST control)
TGGCAC	1.31 fold enrichment (6-mer frequency, TF over GST control)	1.18 fold enrichment (6-mer frequency, TF over GST control)	1.03 fold enrichment (6-mer frequency, TF over GST control)	1.24 fold enrichment (6-mer frequency, TF over GST control)	1.25 fold enrichment (6-mer frequency, TF over GST control)	1.12 fold enrichment (6-mer frequency, TF over GST control)	1.24 fold enrichment (6-mer frequency, TF over GST control)	–	1.11 fold enrichment (6-mer frequency, TF over GST control)	1.18 fold enrichment (6-mer frequency, TF over GST control)
CCACTG	1.19 fold enrichment (6-mer frequency, TF over GST control)	1.15 fold enrichment (6-mer frequency, TF over GST control)	1.08 fold enrichment (6-mer frequency, TF over GST control)	1.34 fold enrichment (6-mer frequency, TF over GST control)	1.2 fold enrichment (6-mer frequency, TF over GST control)	1.18 fold enrichment (6-mer frequency, TF over GST control)	1.17 fold enrichment (6-mer frequency, TF over GST control)	–	1.31 fold enrichment (6-mer frequency, TF over GST control)	1.04 fold enrichment (6-mer frequency, TF over GST control)
GAAAGA	–	1.04 fold enrichment (6-mer frequency, TF over GST control)	1.4 fold enrichment (6-mer frequency, TF over GST control)	1.05 fold enrichment (6-mer frequency, TF over GST control)	1.07 fold enrichment (6-mer frequency, TF over GST control)	1.01 fold enrichment (6-mer frequency, TF over GST control)	1.07 fold enrichment (6-mer frequency, TF over GST control)	1.01 fold enrichment (6-mer frequency, TF over GST control)	1.03 fold enrichment (6-mer frequency, TF over GST control)	–
